Source: PubChem
GLP-1R agonist: GLP-1 receptor (human) agonism | 380,000 compounds, 0.007% hits | P43220 | Potency, µM (highest dose often 45.6 µM), inactives show at the top dose activation, most hits filed as activators | HEK293 GLP-1R CRE-luciferase, luminescence, 4-6 h; cells express a hypersensitive GLP-1R form; also: % of control where 0% means no effect
Target sequence (P43220 whole entry, looked up): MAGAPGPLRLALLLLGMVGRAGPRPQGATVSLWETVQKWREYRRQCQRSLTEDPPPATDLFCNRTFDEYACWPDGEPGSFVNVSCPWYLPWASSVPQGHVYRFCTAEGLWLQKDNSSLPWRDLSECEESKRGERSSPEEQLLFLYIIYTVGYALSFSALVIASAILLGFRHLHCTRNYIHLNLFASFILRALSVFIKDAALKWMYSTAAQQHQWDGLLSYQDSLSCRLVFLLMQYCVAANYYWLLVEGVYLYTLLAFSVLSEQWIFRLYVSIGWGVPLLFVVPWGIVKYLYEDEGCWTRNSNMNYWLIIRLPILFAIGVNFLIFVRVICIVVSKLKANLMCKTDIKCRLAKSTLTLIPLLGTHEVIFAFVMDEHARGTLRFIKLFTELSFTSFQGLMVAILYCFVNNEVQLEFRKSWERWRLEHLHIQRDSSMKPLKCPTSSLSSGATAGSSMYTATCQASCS
GLP1R cytotox: cytotoxicity in counter-screen for GLP-1R inverse agonists; Potency, µM (titrated, usually from 38.3 µM), for inactives: at the top dose activity change, negative = inhibition, usual class: inhibitors; AID 624418; 410,000 compounds, 0.13% hits; HEK293 cAMP-luciferase reporter cells, luminescence, 24 h;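 also: loss of luciferase light is scored as toxicity; % is scaled to controls: 0 for no effect and ±100 for the full control effect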
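Here, cytotoxicity is scored as loss of luminescence. The MLSMR collection was tested on cells seeded in medium containing 10% Nu serum, with a 24 hr compound exposure preceded by 12 hours of culture.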
GLP1R inv ag: inverse agonists of human GLP-1 receptor; Potency, µM (titrated, usually from 38.3 µM), for inactives: at the top dose activity change, negative = inhibition, hits mostly inhibitors; HEK293 GLP-1R CRE-luciferase, luminescence, 24 h; GLP-1R form is constitutively active; 410,000 compounds, 1.6% hits; P43220; also: % is scaled to controls: 0 for no effect and ±100 for the full control effect; nearly all actives have a fitted effect of over 55% in size
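Assay principle: reduced luminescence from a cAMP-responsive reporter in HEK293 cells co-expressing a constitutively active GLP-1R. Conditions: 24 hr compound incubation, 37 deg C, 5% CO2.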
Numbers without * were called inactive. An excerpt weighted towards active compounds, which were near 1.7% of everything screened. Calls follow the shape of the dose curve; as a rule, active = well fitted curve in the direction sought with a large enough effect; inconclusive = small, poorly fitted or top-dose-only effect, or another doubt; inactive = no such curve, though single readings can be large; an effect the other way counts as inactive or inconclusive. Potency is read from the fitted curve at half-maximal effect.

`CSc1ccc(NC(=O)NCCCN2CCC(Cc3ccccc3)CC2)cc1` gave GLP-1R agonist 2%, GLP1R cytotox inconclusive and GLP1R inv ag 7.9µM*.
For CCOc1ccccc1NC(=O)Cn1c(=O)oc2cc(S(=O)(=O)NCc3ccccc3)ccc21 the results were GLP1R cytotox -2% and GLP1R inv ag -2%.
For CS(=O)(=O)Nc1ccc(-c2nc3ccccc3s2)cc1 the results were GLP1R cytotox 1% and GLP1R inv ag inconclusive.
`Cc1ccc(C(=O)Nc2ccc(S(=O)(=O)Nc3cnc4ccccc4n3)cc2)cc1` gave GLP-1R agonist 2%, GLP1R cytotox -5% and GLP1R inv ag 9%.
Screening CC(C(=O)NC(C)(C)C)n1c(-c2ccc3c(c2)OCO3)nc2ccccc21 (stereo not given) returned GLP1R cytotox 0% and GLP1R inv ag -14%.
Screening COCCNC(=O)C(c1ccco1)N(C(=O)Cn1nnc2ccccc21)c1ccccc1C (stereo not given) returned GLP-1R agonist -9%, GLP1R cytotox -21% and GLP1R inv ag inconclusive.
For Cc1ccc(Sc2c(C=O)c3ccccc3n2C)cc1 the results were GLP-1R agonist -22%, GLP1R cytotox inconclusive and GLP1R inv ag 5.6µM*.
`Cc1cc([N+](=O)[O-])c2ccccc2c1NS(=O)(=O)c1ccccc1` gave GLP-1R agonist 12%, GLP1R cytotox -4% and GLP1R inv ag 10µM*.
Screening CCCCOc1ccc(C(=O)NCCS(=O)(=O)N2CCN(c3ccc(F)cc3)CC2)cc1 returned GLP1R cytotox -4% and GLP1R inv ag 0%.
For COc1ccc2cc([C@H](C)C(=O)N(C)Cc3ccccc3N3CCCC3)ccc2c1 the results were GLP-1R agonist 21%, GLP1R cytotox 3% and GLP1R inv ag inconclusive.
Screening CCn1cc(C(=O)OCC(=O)Nc2ccc(C)c(Cl)c2)c(=O)c2ccc(C)nc21 returned GLP-1R agonist -2%, GLP1R cytotox 1% and GLP1R inv ag -3%.
Screening Cc1ccc(-c2cc(C(F)(F)F)nc(SCC(=O)c3cccc([N+](=O)[O-])c3)n2)cc1 returned GLP-1R agonist -3%, GLP1R cytotox 62% and GLP1R inv ag 5.6µM*.
`NC(=S)N/N=C1\CC(c2ccc3c(c2)OCCO3)Oc2ccc(F)cc21` (stereo not given) gave GLP-1R agonist 25%, GLP1R cytotox inconclusive and GLP1R inv ag 3.5µM*.
Screening C[C@@H]1CN([C@@H](C)CO)C(=O)c2cc(NC(=O)c3ccccc3)ccc2O[C@@H](C)CCCCO[C@@H]1CN(C)Cc1ccc(C(F)(F)F)cc1 returned GLP-1R agonist 17%, GLP1R cytotox -23% and GLP1R inv ag 11µM*.
Cn1cc(C(=O)N/N=C/c2c(O)ccc3ccccc23)ccc1=O was read as GLP-1R agonist 0%, GLP1R cytotox 53% and GLP1R inv ag 3.2µM*.
Screening COc1ccc2c(c1)c1c(c(=O)n(-c3ccccc3C)c(=O)n1CC(=O)Nc1c(C)cccc1C)n2C returned GLP-1R agonist -4%, GLP1R cytotox 2% and GLP1R inv ag 18%.
For COc1ccccc1N1CCN(S(=O)(=O)c2cc(C)sc2C)CC1 the results were GLP-1R agonist -5%, GLP1R cytotox 7% and GLP1R inv ag 10µM*.
Screening CCn1c(SCC(=O)N2CCc3ccccc32)nnc1-c1c[nH]c2ccccc12 returned GLP-1R agonist 2%, GLP1R cytotox -8% and GLP1R inv ag inconclusive.
For CCC(C)(C)C1CCC2(CC1)NC(=O)N(CC(=O)N(C)CCOc1ccc(Cl)cc1)C2=O (stereo not given) the results were GLP-1R agonist -3%, GLP1R cytotox 9% and GLP1R inv ag -11%.
`Cc1cc(S(=O)(=O)N2CCN(c3c(C)cccc3C)CC2)ccc1F` gave GLP-1R agonist -7%, GLP1R cytotox -1% and GLP1R inv ag inconclusive.
CC(C)C[C@@H](COCc1cccc(Cl)c1)N1CCN(C(=O)c2cccc(C(F)(F)F)c2)CCC1=O was read as GLP-1R agonist 10%, GLP1R cytotox -9% and GLP1R inv ag inconclusive.
For COc1ccccc1NC(=O)c1ccccc1N(Cc1ccccc1)S(C)(=O)=O the results were GLP-1R agonist 0%, GLP1R cytotox -2% and GLP1R inv ag -13%.
For COc1ccc(C(=O)NNC(=O)OC(C)(C)C)cc1 the results were GLP-1R agonist 3%, GLP1R cytotox 3% and GLP1R inv ag 1%.
For CC[C@@]12C(=O)N(c3cccc(Br)c3)C(=O)N1[C@H](c1ccc(F)cc1)[C@@H]1C(=O)N(C3CCCCC3)C(=O)[C@@H]12 the results were GLP-1R agonist -3%, GLP1R cytotox -31% and GLP1R inv ag 8.9µM*.
